Hits are enriched below; roughly 19% of the tested compounds scored in any of these assays.
TDP1 cell noCPT – qHTS for Inhibitors of human tyrosyl-DNA phosphodiesterase 1 (TDP1): qHTS in cells in absence of CPT | DT40 Tdp1-/- hTDP1 cells, no CPT, ATP luminescence, 48 h | Potency, µM (top dose mostly 46.2 µM), for the others: at the highest dose activity change, negative = growth inhibition, actives largely listed as inhibitors | 15% of 420,000 active; note: potency is the fitted concentration of half-maximal effect; nearly all actives have a fitted effect of over 55% in size
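Stably hTDP1-transfected Tdp1-null chicken DT40 cells were treated with library compounds minus camptothecin and grown for at least 48 hr at 37 °C, after which cellular ATP was quantified by luminescence.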
DT40 TDP1 CPT – qHTS for Inhibitors of human tyrosyl-DNA phosphodiesterase 1 (TDP1): qHTS in cells in presence of CPT; chicken DT40 Tdp1-/-;hTDP1 cells + 20 nM CPT, ATP luminescence, 48 h; Potency, µM (highest dose often 46.2 µM), for the others: at the highest dose activity change, negative = growth inhibition, usual class: inhibitors; 12% of 420,000 active; AID 686979, 2013; note: potency is the fitted concentration of half-maximal effect; nearly all actives have a fitted effect of over 55% in size
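Chicken DT40 Tdp1-/- cells stably complemented with human TDP1 were seeded at 400 cells/well in medium containing 20 nM camptothecin, exposed to pin-transferred compounds, and grown at 37 °C for at least 48 hr. Viability was read as ATP luminescence.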
ELG1 repair inh – qHTS screen for small molecules that inhibit ELG1-dependent DNA repair in human embryonic kidney (HEK293T) cells expressing luciferase-tagged ELG1; Potency, µM (highest dose often 46.1 µM), for the others: at the top dose activity change, negative = inhibition, hits mostly inhibitors; 2.3% of 330,000 active; HEK293T ELG1-luciferase reporter, luminescence, 16 h; DNA damage induced by 5-fluorouridine; AID 504467, 2011; note: potency is the fitted concentration of half-maximal effect; nearly all actives have a fitted effect of over 55% in size
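In this reporter screen, reduction of luminescence relative to DMSO vehicle indicated activity. Compounds and 5-fluorouridine were added together to 2,000 cells per well, incubated for 16 hr at 37 °C, then developed with ONE-Glo.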
HT1080 IDH1KD tx – qHTS for induction of synthetic lethality in tumor cells producing 2HG: qHTS for the HT-1080-IDH1KD cell line | HT-1080 IDH1 knockdown viability, ATP luminescence, 48 h | Potency, µM (titrated, usually from 46.1 µM), for inactives: at the top dose activity, negative = toxicity, most hits filed as cytotoxic | 2% of 360,000 active | AID 686971, 2013;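 note: potency is the fitted concentration of half-maximal effect; 0% = DMSO wells and -100% = cell-free medium wells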
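Assay cells: HT-1080 with IDH1 knockdown, 750 per well, RPMI/5% FBS. Exposure: 48 h at 37 °C following 2 h pre-incubation. Read: CellTiter-Glo luminescence; fitted concentration-response, curve class assigned.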
IL1B secr inh – qHTS for Inhibitors of Inflammasome Signaling: IL-1-beta AlphaLISA Primary Screen; THP-1 LPS/ATP IL-1B secretion, AlphaLISA, 16 h; hits give low values; activity change, % at 57.5 µM; 4.7% of 360,000 active; in the data active = activity change below about -50%; inconclusive = mostly about -30% to -49%
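Secreted IL-1B measured by AlphaLISA bead assay after 16 h compound exposure of THP-1 cells; compounds (final up to 57.5 uM) added 1 h before LPS (250 ng/mL) and ATP (1.25 mM) stimulation; lower signal means less secretion.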
HT1080NT lethal – qHTS for induction of synthetic lethality in tumor cells producing 2HG: qHTS for the HT-1080-NT fibrosarcoma cell line; HT-1080-NT fibrosarcoma viability, CellTiter-Glo ATP luminescence, 48 h; Potency, µM (highest dose often 46.1 µM), for the others: at the highest dose activity, negative = less viability, hits mostly cytotoxic; 1.6% of 360,000 active;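 note: NT is the 2HG producing partner of a matched IDH1 knockdown line; potency is the fitted concentration of half-maximal effect; 0% = DMSO-treated cells and -100% = media-only wells without cells; nearly all actives have a fitted effect of over 55% in size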
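Read-out is CellTiter-Glo luminescence after 10 minutes at room temperature, following 48 hours' compound treatment of HT-1080-NT cells (750 cells/well, RPMI, 5% FBS, 37 degrees C).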
* = called active by the depositor; i = inactive; ? = inconclusive; . = no result given. Unless noted, calls come from the whole dose curve; as a rule, active = well fitted curve in the direction sought with a large enough effect; inconclusive = small, poorly fitted or top-dose-only effect, or another doubt; inactive = no such curve, though single readings can be large; an effect the other way counts as inactive or inconclusive. Unless noted, % is set by controls: 0 for no effect and ±100 for the full control effect.

SMILES	TDP1 cell noCPT	DT40 TDP1 CPT	ELG1 repair inh	HT1080 IDH1KD tx	IL1B secr inh	HT1080NT lethal
CN(CCc1ccccc1)C1CCCN(S(=O)(=O)N(C)C)C1 (configuration not stated)	8.3%	16.3%	-1.8%	-0.4%	3.3	7.8%
CC1=C(c2ccccc2)C(=S)NC(C)(C)C1	-10.4%	-12.6%	1.2%	32.6µM*	29.8	-10.3%
CCOC(=O)c1c(NC(=O)CN2CCCCC2)sc2c1CCN(C(=O)OCC)C2	?	?	?	?	-85.7*	?
O=c1ccn([C@@H]2O[C@H](CNCc3cccc4c3sc3ccccc34)[C@@H](O)[C@H]2O)c(=O)[nH]1	-2.1%	8.3%	.	-15.6%	-17.7	-15.9%
Oc1c(C(Nc2cccnc2)c2ccc(C(F)(F)F)cc2)ccc2cccnc12 (configuration not stated)	8.91µM*	?	.	.	.	.
COC(=O)c1ccc2nc(NC(=O)C(C)(C)C)sc2c1	?	?	?	?	0.0	18.4µM*
CCOc1ccc(S(=O)(=O)NCCCl)cc1	?	-29.1%	15.6%	-3.8%	10.9	-3.0%
COc1cc(-c2nnc3sc(Cc4ccc(Cl)cc4)nn23)cc(OC)c1OC	9.2µM*	11.6µM*	.	.	-9.2	.
CCN(c1ccccc1)S(=O)(=O)c1ccc(C(=O)N2CCN(c3ccccc3F)CC2)cc1	20.6µM*	?	.	12.8%	-5.0	0.3%
O=C(CCCn1c(SCC(=O)NCC2CCCO2)nc2ccccc2c1=O)NCC1CCCO1 (configuration not stated)	5.1%	-24.4%	1.6%	6.9%	-1.3	4.3%
COc1ccc(NC(=O)C(C)n2nnc3sc(-c4ccccc4)cc3c2=O)cc1Cl (configuration not stated)	6.51µM*	13µM*	.	.	.	.
Cc1ccc(-c2csc(=Nc3ccc(F)cc3)n2Cc2ccc3c(c2)OCO3)cc1C	14.6µM*	18.4µM*	.	.	.	.
CC1(C)Cc2c(cnn2-c2ccccc2)C(NC(=O)CCN2CCCC2=O)C1 (configuration not stated)	-26.0%	-15.5%	23.7%	0.6%	1.0	1.0%
O=[N+]([O-])c1ccc(O)c(/C=N/Nc2ccc(Cl)nn2)c1	1.16µM*	1.16µM*	?	0.206µM*	57.6	?
Cc1cccc(OCC(=O)Nc2ccccc2OCc2cc(=O)n3ccccc3n2)c1	1.4%	-9.8%	.	.	.	.
O=C(c1ccc(S(=O)(=O)Nc2ccccc2)cc1)N1CCCCCCC1	?	?	6.2%	-7.2%	16.9	-5.6%
COc1cccc(/C=N/Nc2nc(C)cc(=O)[nH]2)c1OC	-4.3%	-4.3%	?	-1.5%	24.6	15.0%
COc1ccc(OC)c2c(C)c(C)[nH]c12	9.0%	10.6%	25.8%	7.8%	-18.0	4.8%
CCC1=NN(C(=O)c2ccc([N+](=O)[O-])cc2)C(O)(c2ccccc2)C1 (configuration not stated)	?	?	?	?	-23.6	?
COc1ccc(NC(=O)C2(C)CCN2CCc2ccccc2)cc1OC (configuration not stated)	?	?	.	15.3%	-8.0	21.2%
N#Cc1ccc(S(=O)(=O)Nc2ccccc2N2CCOCC2)cc1	-8.5%	-10.8%	6.2%	1.5%	13.8	-0.8%
